Screens from PubChem.
The list is not random: actives were taken first. Their share in the collection is about 13%.
CHX counter: counter-screen for Shiga toxin inhibitors: cycloheximide protein synthesis inhibition; actives 12% (n = 300,000); max response, %; cell reporter, cycloheximide protein synthesis inhibition counterscreen; in the data active means max response mostly above about 13%, no sharp cut-off; inactive means mostly below about 14%; further: read at 38.3 µM for the half of the compounds with a filed dose
Shiga toxin inh: Shiga toxin inhibition | Vero cells, Shiga toxin protein synthesis inhibition reporter | inhibition, % at 38.7 µM | actives 9.2% (n = 290,000); in the data active means inhibition mostly above about 28%, no sharp cut-off; inactive means mostly below about 43%
Lassa entry inh: inhibitors of Lassa virus binding or cell entry. Potency, µM (doses to about 37.9 µM), hits mostly inhibitors. actives 1.2% (n = 300,000). Lassa virus pseudotype entry inhibition, cell reporter; calls by dose curve; tested in HEK293 cells; further: nearly all actives have a fitted effect of over 50% in size
HCV inh: HCV inhibition; Huh7.5.1 HCVcc-Cre infection, luciferase reporter, 44 h; Potency, µM (series often up to 41.8 µM), actives largely listed as inhibitors; actives 3.4% (n = 340,000); active means well fitted inhibition curve with a large enough effect; inconclusive means small, poorly fitted or top-dose-only effect, or another doubt; inactive means no such curve, though single readings can be large or run the other way
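Whole-lifecycle infectious HCVcc-Cre system; cells 1,000/well, compound then virus (~0.5 moi) added 4 h after plating, 44 h culture. Luciferase read 15 sec following 15 min substrate incubation, room temp.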
FMDV inh: antivirals against foot and mouth disease virus | FMDV antiviral cell-based qHTS | Potency, µM (series often up to 57.9 µM), actives largely listed as inhibitors | actives 1.2% (n = 410,000); calls by dose curve; tested in HEK293T cells; further: read-out not given here; nearly all actives have a fitted effect of over 45% in size
Marburg entry inh: inhibitors of Marburg virus binding or cell entry. Potency, µM (titrated, usually from 37.8 µM), hits mostly inhibitors. AID 540276. Marburg virus pseudotyped entry inhibition, cell reporter. actives 1.8% (n = 300,000); calls by dose curve; tested in HEK293 cells
Each line names hits and unclear results; the compound was inactive in the other large screens.

CCC(C)NC(=O)CO/N=C/c1ccccc1OC(F)F (stereo not drawn)	HCV inh inconclusive
O=C(O)CCC(=O)NNC(=O)CCCOc1ccc(Cl)cc1Cl	none
COc1ccccc1N(Cc1ccccc1)S(=O)(=O)c1cccc(C(=O)NC2CC(C)(C)NC(C)(C)C2)c1	Lassa entry inh inconclusive, HCV inh 2.24µM, Marburg entry inh inconclusive (no result: CHX counter, Shiga toxin inh)
COc1ccc(CSc2nnc(C)s2)cc1F	CHX counter 16, Shiga toxin inh 73
c1ccc2cc(CNCc3cccc4ccccc34)ccc2c1	Lassa entry inh inconclusive
O=C(NC(=S)NCCN1CCOCC1)c1ccc(Cl)cc1Cl	none
COc1cc(/C=N/N2CCN(c3ccccc3OC)CC2)ccc1OC(C)=O	CHX counter 19, Lassa entry inh inconclusive (no result: Shiga toxin inh)
Cc1[nH]c2ccccc2c1C(=O)C(=O)NC1CC1	CHX counter 48, Shiga toxin inh 94
O=C(O)CSc1nnc(Cc2cccc3ccccc23)n1-c1cc(C(F)(F)F)cc(C(F)(F)F)c1	none (no result: Lassa entry inh, Marburg entry inh)
COCCNc1nc2c(c(=O)n(Cc3cccc(Br)c3)c(=O)n2C)n1C	none
c1ccc(-c2ccc(-n3ccnc3)cc2)cc1	CHX counter 8.0 (no result: FMDV inh)
OCC[n+]1ccc(/C=C/c2c[nH]c3ccccc23)cc1	Lassa entry inh inconclusive, HCV inh 3.5µM
Cc1ccc(C(=O)NC(=S)NCC2CCCO2)cc1 (stereo not drawn)	CHX counter 65, Marburg entry inh inconclusive
O=C(NNC(=O)c1ccccc1F)c1cccc(Cl)c1	CHX counter 22, Shiga toxin inh 80, HCV inh inconclusive, Marburg entry inh inconclusive
CS(=O)(=O)c1cc([N+](=O)[O-])c(Sc2nc3ccccc3[nH]2)c([N+](=O)[O-])c1	HCV inh inconclusive, FMDV inh inconclusive, Marburg entry inh 13µM
COc1ccc2c(c1)C(=NO)c1cc(OC)ccc1-2	CHX counter 18.1, Shiga toxin inh 21.7, HCV inh 8.91µM
Cc1[nH]c2ccccc2c1C(=O)C(=O)NC1CC(=O)N(c2ccccc2)C1 (stereo not drawn)	none (no result: CHX counter, Shiga toxin inh, HCV inh, Marburg entry inh)
O=c1[nH]c(=O)n(Cc2ccccc2)c2nc(-c3ccc(Oc4ccc(F)cc4)c([N+](=O)[O-])c3)n(CCO)c12	Lassa entry inh inconclusive, HCV inh inconclusive, Marburg entry inh inconclusive
CCOCCc1nnc(NC(=O)CS(=O)(=O)Cc2ccccc2)s1	FMDV inh inconclusive
COc1ccc2c(c1)C(c1ccc(C)o1)=NNC(c1ccccc1)=N2	CHX counter 42, Shiga toxin inh 96 (no result: Lassa entry inh, Marburg entry inh)
O=C1NC(=O)[C@]2(Cc3ccccc3N3CCN(c4ccccc4)CC32)C(=O)N1Cc1ccccc1 (stereo partly drawn)	CHX counter 30, Shiga toxin inh 54
CC(C)c1ccc(NC(=O)c2ccc(Br)o2)cc1	CHX counter 40, Shiga toxin inh 50, Lassa entry inh inconclusive, Marburg entry inh inconclusive
O=C(Oc1ccc(C(=S)N2CCCCC2)cc1)c1ccccc1	Marburg entry inh inconclusive
Cc1ccn2cc(-c3cc4ccccc4oc3=O)nc2c1	CHX counter 44, Shiga toxin inh 76, Lassa entry inh 1.6µM, Marburg entry inh inconclusive
COC(=O)c1[nH]c2cc(C)ccc2c1NC(=O)CN1CCCc2ccccc21	CHX counter 48, Marburg entry inh inconclusive
COc1ccc2nc(NC(=O)c3cccs3)sc2c1	CHX counter 44, Shiga toxin inh 77, Lassa entry inh inconclusive, Marburg entry inh 6.3µM
FC(F)(F)c1cccc(NC(=S)N2CCCCCC2)c1	none (no result: Lassa entry inh, Marburg entry inh)
Fc1ccc(-c2ncn(C3CCNCC3)c2-c2ccnc(Oc3ccccc3)n2)cc1	Lassa entry inh 6.3µM (no result: CHX counter, Shiga toxin inh, HCV inh, FMDV inh, Marburg entry inh)
N/C(=N\OC(=O)c1ccccc1F)c1cccc([N+](=O)[O-])c1	CHX counter 39, Shiga toxin inh 56 (no result: Lassa entry inh, Marburg entry inh)
CCCN1CCN(C(=O)Cn2nc(C)n3c(cc4sccc43)c2=O)CC1	none (no result: Lassa entry inh, Marburg entry inh)
c1ccc(-c2nnc(N3CCN(c4ccccc4)CC3)nc2-c2ccccc2)cc1	none
CCOC(=O)c1ccc(NC(=O)CCc2nc(-c3cccc(C)c3)no2)cc1	HCV inh 8.9µM, FMDV inh inconclusive
COc1ccc(OCc2nc(N)nc(Nc3ccc(C)cc3)n2)cc1	CHX counter 15.1, Marburg entry inh inconclusive
CCC(NC(=S)NCc1ccc(F)cc1)c1ccc(C(C)C)cc1 (stereo not drawn)	HCV inh inconclusive (no result: Lassa entry inh, Marburg entry inh)
O=C(Nc1nnc(-c2ccccc2)o1)NC1CCCCC1	none
Cc1ccc(SCC(=O)c2c(C)[nH]c3ccccc23)cc1	CHX counter 13
